TDP1 cell CPT = DT40-hTDP1 cell growth loss with CPT; chicken DT40 Tdp1-/-;hTDP1 cells + 20 nM CPT, ATP luminescence, 48 h; Potency, µM (highest dose often 46.2 µM), most hits filed as inhibitors; 420,000 compounds, 12% hits; AID 686979; note: nearly all actives have a fitted effect of over 55% in size
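Cell growth measured by CellTiter-Glo luminescence after a minimum 48 h, 37 C compound exposure with 20 nM CPT in Tdp1-knockout DT40 cells stably expressing hTDP1, seeded 400/well; qHTS titration format.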
GCN5L2 inh = GCN5L2 (KAT2A) acetyltransferase inhibition | Potency, µM (top dose mostly 58.9 µM), most hits filed as inhibitors | 390,000 compounds, 0.21% hits | Q92830 | AID 504327 | GCN5L2 HAT assay, ThioGlo1 CoA-SH fluorescence
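Fluorescence readout, Ex340nm/Em540nm: ThioGlo1 (50uM final) reacts with free CoA thiol released as 20nM GCN5L2 acetylates H3(1-25) peptide (75uM) using acetyl-CoA (70uM). Compound and enzyme sat 15 min beforehand; 20 min room-temperature reaction.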
PLK1 PBD block = blocks phosphopeptide binding to human PLK1 polo-box domain; 360,000 compounds, 2.8% hits; Potency, µM, most hits filed as inhibitors; AID 720504; P53350; Plk1 PBD binding of FITC phosphopeptide, fluorescence polarization; note: series mostly up to about 57 µM; nearly all actives have a fitted effect of over 65% in size
DT40 TDP1 no CPT = qHTS for Inhibitors of human tyrosyl-DNA phosphodiesterase 1 (TDP1): qHTS in cells in absence of CPT | DT40 Tdp1-/- hTDP1 cells, no CPT, ATP luminescence, 48 h | Potency, µM (top dose mostly 46.2 µM), most hits filed as inhibitors | 420,000 compounds, 15% hits | AID 686978, 2013; note: nearly all actives have a fitted effect of over 55% in size
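Chicken DT40 Tdp1-/- cells stably complemented with human TDP1 were seeded at 400 cells/well with DMSO in place of 20 nM camptothecin. After compound pinning, cells grew at least 48 hr at 37 °C; viability read by CellTiter-Glo luminescence.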
TDP1 block = blocks human tyrosyl-DNA phosphodiesterase 1. 350,000 compounds, 0.28% hits. Potency, µM (highest dose often 130 µM), hits mostly inhibitors. recombinant TDP1, AlphaScreen DNA substrate cleavage; note: nearly all actives have a fitted effect of over 40% in size
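Tdp1 1 nM final; 15 min RT w/ cpd; substrate 15 nM, 5 min; beads 10 ug/ml, 10 min; AlphaScreen read. Neg ctrl: no enzyme.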
VDR inh = inhibitors of human vitamin D receptor; 400,000 compounds, 0.93% hits; Potency, µM, hits mostly inhibitors; AID 504847; VDR-SRC2-3 peptide fluorescence polarization, 2 h
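Inhibition of the VDR/SRC2-3 peptide interaction is quantified by fluorescence polarization. Compounds (23 nl, pintool) incubate with the reagents for 2 hours at ambient room temperature.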
Hits are given with their value; [ ] = another dose, or the depositor's remark. Compounds with a hit are over-represented: about 18% of the library has one in this group of screens. Calls come from the whole dose curve; as a rule, active = well fitted curve in the direction sought with a large enough effect; inconclusive = small, poorly fitted or top-dose-only effect, or another doubt; inactive = no such curve, though single readings can be large; an effect the other way counts as inactive or inconclusive.

Screening O=C(NCc1ccc(Cl)cc1)c1ccc2nc[nH]c2c1 returned TDP1 cell CPT inactive, GCN5L2 inh inactive, PLK1 PBD block 30µM, DT40 TDP1 no CPT inactive, TDP1 block inactive and VDR inh inconclusive.
`N=c1n(Cc2ccccc2)c2ccccc2n1Cc1ccccc1` gave TDP1 cell CPT 18µM, GCN5L2 inh inactive, PLK1 PBD block inactive, DT40 TDP1 no CPT 21µM, TDP1 block inactive and VDR inh inactive.
For Cc1nccn1-c1c([N+](=O)[O-])c(=O)n(C)c2ccccc12 the results were TDP1 cell CPT inactive, GCN5L2 inh inactive, PLK1 PBD block inactive, DT40 TDP1 no CPT inactive, TDP1 block inactive and VDR inh inactive.
C[C@@]12C(=O)Nc3ccc(F)cc3C(=O)N1[C@H]1c3cc(Br)ccc3OC[C@@H]1[C@@H]2c1ccccc1 was read as TDP1 cell CPT inconclusive, GCN5L2 inh inactive, PLK1 PBD block inactive, DT40 TDP1 no CPT 23µM, TDP1 block inactive and VDR inh inactive.
Screening CCC1CCCCN1CCCNC(=O)c1cc2c(=O)oc3ccc(C)cc3c2s1 (centres undefined) returned TDP1 cell CPT inconclusive, GCN5L2 inh inactive, PLK1 PBD block inactive, DT40 TDP1 no CPT inconclusive, TDP1 block inactive and VDR inh inactive.
CCc1cccc(N(C(=O)c2csnn2)C(C(=O)NC(C)(C)C)c2ccncc2)c1 (centres undefined) was read as TDP1 cell CPT inconclusive, GCN5L2 inh inactive, PLK1 PBD block 26.7µM, DT40 TDP1 no CPT inconclusive, TDP1 block inactive and VDR inh inactive.
CCCCOC1CC(c2ccc(OCc3ccc(OC)cc3)c(OC)c2)N(C)O1 (centres undefined) was read as TDP1 cell CPT inconclusive, GCN5L2 inh inactive, PLK1 PBD block inactive, DT40 TDP1 no CPT inconclusive, TDP1 block inactive and VDR inh inactive.
For CCOc1ccc(S(=O)(=O)NCCC(=O)NC2CCCCC2)cc1 the results were TDP1 cell CPT inactive, GCN5L2 inh inactive, PLK1 PBD block inactive, DT40 TDP1 no CPT inactive and VDR inh inactive.
Screening CCC/C(=N/NC(=O)c1nnn(-c2nonc2N)c1CN1CCCCC1)c1ccccc1 returned TDP1 cell CPT inactive, PLK1 PBD block 26.7µM, DT40 TDP1 no CPT inactive and VDR inh inactive.
`O=C(OCC(=O)N1CCN(C(=O)c2ccco2)CC1)c1cc(-c2ccco2)nc2ccccc12` gave TDP1 cell CPT inconclusive, GCN5L2 inh inconclusive, PLK1 PBD block inconclusive, DT40 TDP1 no CPT inconclusive and VDR inh inactive.
For COCCn1c(=NC(=O)CCS(=O)(=O)c2ccccc2)sc2cc(C(=O)OC)ccc21 the results were TDP1 cell CPT inactive, GCN5L2 inh inactive, PLK1 PBD block inactive, DT40 TDP1 no CPT inactive, TDP1 block inactive and VDR inh inactive.
For Cc1cc(/N=C/C=C2\N(C)c3ccccc3C2(C)C)n(CCC#N)n1 the results were TDP1 cell CPT 5.8µM, GCN5L2 inh inactive, PLK1 PBD block inactive, DT40 TDP1 no CPT 4.6µM, TDP1 block inactive and VDR inh inactive.
For O=C(c1ccc2nccnc2c1)N1CCN(c2ccccc2)CC1 the results were TDP1 cell CPT inactive, GCN5L2 inh inactive, PLK1 PBD block inactive, DT40 TDP1 no CPT inactive, TDP1 block inactive and VDR inh inactive.
`CN1CCN(c2ccc(NC(=O)COc3ccccc3Cl)cc2)CC1` gave TDP1 cell CPT 16µM, GCN5L2 inh inactive, PLK1 PBD block inactive, DT40 TDP1 no CPT 16µM, TDP1 block inactive and VDR inh inactive.
O=C(c1ccc2c(Cl)c3c(nc2c1)CCCC3)N1CCN(c2cccc(C(F)(F)F)c2)CC1 was read as TDP1 cell CPT inactive, GCN5L2 inh inactive, DT40 TDP1 no CPT inactive, TDP1 block inactive and VDR inh inactive.
Cc1cccc(C)c1NC(=O)CSc1ncc2c(n1)-c1ccc(Cl)cc1N(Cc1ccccc1)S2(=O)=O was read as TDP1 cell CPT inconclusive, GCN5L2 inh inactive, DT40 TDP1 no CPT 16µM, TDP1 block inactive and VDR inh inactive.

Screens as filed in PubChem BioAssay.
